# Reference: the supplement of paper PMC6555819
# Tested on: PPARg:RXRa 90nM:30nM, anti-RXR (NR concentration 90 nM, RXRa partner concentration 30 nM)
# Assay: PBM binding z-score (relative to random genomic background probes); higher = stronger binding; sequences stand for … in GC…GCGATTGACAGCGTAGAATGAAGG
# How it was run: (§1)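 Custom Agilent 4×180K protein-binding microarrays carried double-stranded probes. Their 34-nt variable regions held direct-repeat seeds, single-nucleotide variants, half-site ablations and random human genomic background sequences. Arrays were incubated 1 h with ligand-free nuclear receptor dimers in PBS pH 7.4, 2% milk, 0.02% Triton X-100, 1 mM DTT, 0.2 mg/mL BSA and 0.4 mg/ml salmon testes DNA. Antibodies against each partner (one per run) detected binding, and scanned fluorescence was regression-normalized. Binding z-scores use random background probes as reference.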
row,Sequence,PBM binding z-score
1,GGAACGAGGGCAAAGCTGATAGCATCTGTCGACG,1.17
2,CCTAGCAGGACAATCTGGGTCACTCAAGGCTTGA,1.56
3,CGAACGAGGGCATGAGTCGATAGCAAATGCCGAT,1.93
4,TAGCCTAGGTCATGCGGGCCAGTAAAGTGTCGGC,1.37
5,CGTTACGGGTCACTGACAGGTTATAGCATTTGGA,3.39
6,AGAATCAGGTTACCAAAGATCAGGGAAACGCTTG,0.466
7,CCTACTGGGCCAAAAAGGTCATCGATGCCGATAA,4.04
8,ATATGTACGTTAAGGGTCATTCAGGTTGGTTCGC,6.21
9,TCTCGGAGGATACGAAGGTCAGAGCTTTCCAGAG,1.51
10,TCATATAGGTAAAGGTGAAAGTGGAACGATATGA,5.14
11,CCTGCTAGGTCAATGGCCAGCTAAAGCAGCTCGC,1.8
12,TCGGACAGGTGAAGGTAACTCAGGTACGCAGTCG,1.87
13,TCATATAGGTAAAACGTGAAAGTCGGTGTGGTAA,4.71
14,GCAGACAGGTGAAACGCAGGTAACTCACGGTGGC,-0.11
15,CGTCCAAGGTCAGAGAGGTCAGGGAATGCCGAGT,3.6
16,GCTCGGAGGACAAGCTCAGAGCTTTGTCCGTAGA,-1.33
17,TGTAGTTGGTCACGGAGGTCACACACGACGGGTA,2.93
18,CAAACTAGGTCAAGAGGTCACAGTCCGCTTCCCG,8.69
19,CAAACTAGGTCAAGAGGTCGAAGTCCGCTTCCCG,7.63
20,GCCTACGGGTCAAAGGTTATAGCATGAATAGAAT,9.24

row,Sequence,PBM binding z-score
1,TAGCCTAGGTCATGGGCCAGCATACCACGCGAAC,2.69
2,CGAACTGGGTCATCCAGGACAGTGAATACATTGA,5.51
3,CCAGACAGGTGAAAGATAACTCAGTCTGGTACGC,1
4,CCTACTGGGCCATCAGGTCATTGTTATCAACGTT,2.74
5,CGAACTAGGACAAGGACAGTGAATCTCCGCACGC,0.216
6,CAGCCTAGGTCACGGCCAGTATAGGAGGAACGTT,3.12
7,TCATATAGGTAAATGCTAGGTGAAAGCCCGATCT,3.05
8,GCTCGGACGACAAGGTCAGAGCTTTGTCCGTAGA,-0.125
9,CAAGCTAGGTCACGAAAGGTCAAAGTCGAATGAC,6.31
10,TAGGCTAGGTCATGGGCCAGTATACCACGCGAAC,3.18
11,GCAGACAGGTGAAACGCAGGTAAATCAGGGTGGC,-0.346
12,CCTTACGGGTCAAGGTTATTGCACGGGTGGTACG,3.46
13,ACTGACAGGTGATGAAGGTAACTCAGGCTATCAT,0.219
14,CAAACTAGGTCATCGGAAGGTCAAAGTCCGCATG,7.04
15,CAAACTAGGTAACGAAAGGTCAAAGTCGAATGAC,5.76
16,TCTCGGAGGACCCGAAGGTCAGAGCTTTCCAGAG,1.63
17,AACACAGGGTCATCGTAGGCCAGAGTACGCACAG,4.21
18,AGAATGAGGTTATTAAGATCCGGGAATTGCGGTC,0.869
19,TCATATAGGTAAATGCTAGATGAAAGTCCGATCT,2.79
20,CCTGCTAGGTCATGGTAAGCTAATCTACAGTATG,1.66

# Tested on: PPARg:RXRa DBDmut IVT, anti-RXR (DBD mutation: RXRa K156A/R161A, NR concentration 270 nM, RXRa partner concentration 90 nM)
# Assay: as above
# How it was run: as §1
row,Sequence,PBM binding z-score
1,GGAACGAGGGCAAAGCTGATAGCATCTGTCGACG,4.19
2,CCTAGCAGGACAATCTGGGTCACTCAAGGCTTGA,4.78
3,CGAACGAGGGCATGAGTCGATAGCAAATGCCGAT,2.97
4,TAGCCTAGGTCATGCGGGCCAGTAAAGTGTCGGC,1.41
5,CGTTACGGGTCACTGACAGGTTATAGCATTTGGA,3.65
6,AGAATCAGGTTACCAAAGATCAGGGAAACGCTTG,3.77
7,CCTACTGGGCCAAAAAGGTCATCGATGCCGATAA,3.54
8,ATATGTACGTTAAGGGTCATTCAGGTTGGTTCGC,0.825
9,TCTCGGAGGATACGAAGGTCAGAGCTTTCCAGAG,1.14
10,TCATATAGGTAAAGGTGAAAGTGGAACGATATGA,3.98
11,CCTGCTAGGTCAATGGCCAGCTAAAGCAGCTCGC,4.15
12,TCGGACAGGTGAAGGTAACTCAGGTACGCAGTCG,2.03
13,TCATATAGGTAAAACGTGAAAGTCGGTGTGGTAA,6.04
14,GCAGACAGGTGAAACGCAGGTAACTCACGGTGGC,1.05
15,CGTCCAAGGTCAGAGAGGTCAGGGAATGCCGAGT,2.19
16,GCTCGGAGGACAAGCTCAGAGCTTTGTCCGTAGA,-0.93
17,TGTAGTTGGTCACGGAGGTCACACACGACGGGTA,0.726
18,CAAACTAGGTCAAGAGGTCACAGTCCGCTTCCCG,8.51
19,CAAACTAGGTCAAGAGGTCGAAGTCCGCTTCCCG,8.31
20,GCCTACGGGTCAAAGGTTATAGCATGAATAGAAT,2.12

row,Sequence,PBM binding z-score
1,TAGCCTAGGTCATGGGCCAGCATACCACGCGAAC,1.68
2,CGAACTGGGTCATCCAGGACAGTGAATACATTGA,7.33
3,CCAGACAGGTGAAAGATAACTCAGTCTGGTACGC,1.22
4,CCTACTGGGCCATCAGGTCATTGTTATCAACGTT,4.42
5,CGAACTAGGACAAGGACAGTGAATCTCCGCACGC,5.04
6,CAGCCTAGGTCACGGCCAGTATAGGAGGAACGTT,3.65
7,TCATATAGGTAAATGCTAGGTGAAAGCCCGATCT,3.61
8,GCTCGGACGACAAGGTCAGAGCTTTGTCCGTAGA,-0.353
9,CAAGCTAGGTCACGAAAGGTCAAAGTCGAATGAC,5.1
10,TAGGCTAGGTCATGGGCCAGTATACCACGCGAAC,2
11,GCAGACAGGTGAAACGCAGGTAAATCAGGGTGGC,0.287
12,CCTTACGGGTCAAGGTTATTGCACGGGTGGTACG,2
13,ACTGACAGGTGATGAAGGTAACTCAGGCTATCAT,0.252
14,CAAACTAGGTCATCGGAAGGTCAAAGTCCGCATG,7.98
15,CAAACTAGGTAACGAAAGGTCAAAGTCGAATGAC,7.04
16,TCTCGGAGGACCCGAAGGTCAGAGCTTTCCAGAG,0.809
17,AACACAGGGTCATCGTAGGCCAGAGTACGCACAG,2.2
18,AGAATGAGGTTATTAAGATCCGGGAATTGCGGTC,2.93
19,TCATATAGGTAAATGCTAGATGAAAGTCCGATCT,3.61
20,CCTGCTAGGTCATGGTAAGCTAATCTACAGTATG,4.44
